Activity calls are given as the source filed them. The calls were made as follows: active = hit-call score of the fitted dose curve at least 0.9, where 1 is the maximum; inactive = score below 0.9.

Read-out in the assay: Monocyte Chemoattractant Protein-1 (MCP1), CCL2 (gene 6347)
Description: BSK_4H_MCP1: BioMAP Diversity Plus: 4H Assay for Monocyte Chemoattractant Protein-1 (MCP1) Biomarker Activity (AID 2283018). Conditions: primary human endothelial cells (HUVEC); actives raise or lower the signal. The protocol: BSK_4H is a cell-based, multiplexed-readout assay that uses umbilical vein endothelium, a human vascular primary cell, with measurements taken at 24 hours after chemical dosing in a 96-well plate.BSK_4H_MCP1 is an assay component measured in the BSK_4H assay. It measures MCP-1 antibody related to regulation of gene expression using ELISA technology.Data from the assay component BSK_4H_MCP1 was analyzed into 1 assay endpoint. This assay endpoint, BSK_4H_MCP1, was analyzed with bidirectional fitting relative to DMSO as the negative control and baseline of activity. Using a type of binding reporter, gain or loss-of-signal activity can be used to understand changes in the signaling as they relate to the gene CCL2. Furthermore, this assay endpoint can be referred to as a primary readout, because this assay has produced multiple assay endpoints where this one serves a signaling function. To generalize the intended target to other relatable targets, this assay endpoint is annotated to the cytokine intended target family, where the subfamily is chemotactic factor.
The levels of cell surface (or secreted, indicated by the prefix "s") biomarker endpoints were measured by ELISA. Overt cytotoxicity to cells in confluent adherent cultures (all systems other than the BT system) was assessed by measuring total protein levels using sulforhodamine B (SRB) staining in parallel cultures at the time of biomarker measurements, indicated as SRB endpoints. For proliferation assays for adherent cell types, individual cell types are cultured at sub-confluence and relative cell numbers quantified by SRB staining at time points optimized for each system (48 h: 3C and CASM3C systems; 72 h: BT and HDF3CGF systems; 96 h: SAg system). SRB was performed by staining cells with 0.1% SRB after fixation with 10% TCA and reading wells at 560 nm.Viability and proliferation of PBMC (T cells) was quantified by Alamar Blue reduction for the SAg and BT systems. For PBMC viability (referred to as PBMC Cytotoxicity within the assay endpoint names), cells were plated (75,000/well in a 96-well plate) and then chemical samples added for 1 h before addition of activators, SEB and TSST-1 (20 ng/mL final concentration each). Cells were incubated for 90 h. Then, Alamar Blue (20 uL/well) (Invitrogen, Cat DAL1100) was added for 6 h, and the plates were read with a fluorescence microplate reader at 546/580 nm (excitation/emission). For PBMC proliferation, cells were plated and activated as above but incubated for only 16 h prior to addition of Alamar Blue. Plates were read after 6 h.
For the compound `O=C(O)Cc1ccccc1Nc1c(Cl)cccc1Cl`, the outcome was inactive.

With `Cc1ccc(C)c(O)c1C`, the result was inactive.

Take `CC(CO)OC(C)CO` (stereo not given) (tested in a mixture with another compound): the result was inactive.

Regarding `CC(C)c1ccc(C(=O)N=C(N)N)cc1S(C)(=O)=O`, the result was inactive.

For the compound `Oc1ccc2c(c1)OC[C@@H](N1CCC(O)(c3ccc(F)cc3)CC1)[C@H]2O`, the outcome was inactive.

For the compound `C[C@]12C=CC(=O)C=C1CC[C@@H]1[C@@H]2C(=O)C[C@@]2(C)[C@H]1CC[C@]2(O)C(=O)CO`, the result was inactive.

`O=C(N[C@@H](Cc1ccccc1)[C@@H](O)C(=O)N1C[C@@H](O)[C@@H](O)C1)c1cc2cc(Cl)ccc2[nH]1`: the result was inactive.

Consider `CCCCCCC(=O)OCC`, for which the outcome was inactive.

In the case of `COC(=O)c1ccc(O)cc1`, the outcome was inactive.

Take `CCCCCCCCCCC`: the outcome was inactive.

Regarding `CC1=C(/C=C/C(C)=C/C=C/C(C)=C/CO)C(C)(C)CCC1`, the result was inactive.

`CNC(=O)[C@H]1O[C@@H](n2cnc3c(NCc4cc(Cl)ccc4OCc4cc(C)no4)ncnc32)[C@H](O)[C@@H]1N`: the result was inactive.

Consider `CN1CCN(Cc2cc(-c3ccc4[nH]c(=O)oc4c3)co2)[C@@H](c2ccc(F)cc2)C1`, for which the concentration at half-maximal activity (AC50) – broadly, the concentration at which the activity in the assay is half-maximal – is 3.68 µM (active).

Consider `CC1(C)NC(=O)NC1=O`, for which the outcome was inactive.

In the case of `NCC1(Cc2noc(=O)[nH]2)CCCCC1`, the result was inactive.

Take `Cc1cccc(C)c1O`: the result was inactive.

With `COCCOCCOC`, the outcome was inactive.

Regarding `c1cc(-c2ccncc2)ccn1`, the result was inactive.

As for `CN1CCCC1=O`, the outcome was inactive.

As to `CCCCCCCCCCCCCCCC`, the outcome was inactive.

On to `Cc1ccc2ncccc2c1`, for which the result was inactive.

For `COc1cc(C=O)ccc1O`, the result was inactive.

Turning to `COc1ccc(S(=O)(=O)N2C(=O)[C@@](c3ccccc3OC)(N3C[C@H](O)C[C@H]3C(=O)N(C)C)c3cc(Cl)ccc32)c(OC)c1`, the outcome was inactive.

Turning to `Cc1nc(C)nc(N2C[C@@H](C)N(c3ccnc([C@@H](C)O)n3)[C@@H](C)C2)n1`, the result was inactive.

For the compound `CNCc1cc(F)ccc1Oc1ccc(Cl)c(Cl)c1`, the AC50 was 11.6 µM (active).

On to `Oc1ccc2ccccc2c1N=Nc1ccccc1`, for which the result was inactive.

In the case of `CCCCc1ccc2c(n1)[C@@H](c1ccc(OC)cc1C[C@H](C)C(=O)O)[C@H](C(=O)O)[C@H]2c1ccc2c(c1)OCO2`, the result was inactive.

For `C=CCc1ccc(O)c(OC)c1`, the result was inactive.

With `CCNc1cccc(C)c1`, the outcome was inactive.

As to `COCCOC[C@H](CC1(C(=O)NC2CCC(C(=O)O)CC2)CCCC1)C(=O)Oc1ccc2c(c1)CCC2` (stereo not given in full), the outcome was inactive.

As for `CCCCC(CC)COC(=O)CC(C(=O)OCC(CC)CCCC)S(=O)(=O)O` (stereo not given), the AC50 is 29.3 µM (active).

With `O=[N+]([O-])C(CO)(CO)CO`, the result was inactive.

Turning to `Cc1ccc(C(C)C)c(O)c1`, the outcome was inactive.

For the compound `C=CCOC(=O)c1ccccc1C(=O)OCC=C`, the result was inactive.

With `CCOC(=O)CCC(=O)OCC`, the result was inactive.

Consider `C1CCC(SSC2CCCCC2)CC1`, for which the result was inactive.

Turning to `CN[C@H]1CC[C@@H](c2ccc(Cl)c(Cl)c2)c2ccc(S(N)(=O)=O)cc21`, the concentration at half-maximal activity (AC50) was 20 µM (active).

For `NC(=O)Cn1c(=O)cc(CCN2CCN(c3nccc4sccc34)CC2)c2ccc(F)cc21`, the outcome was inactive.

Take `O=C(OCCCCCOC(=O)c1ccccc1)c1ccccc1`: the outcome was inactive.

As for `O=c1[nH]cc(F)c(=O)[nH]1`, the result was inactive.

The values above are taken from PubChem BioAssay (EPA / NIEHS).
